Molecules are shown by their SMILES. ± gives the standard deviation.

We go through 39 compounds from the supplement of paper PMC3484114.

For this experiment, the system named is OVCAR-3-derived ovarian cancer stem-like cells (spheroids). The experiment is described as follows: cell growth relative to untreated control; higher = more growth (less inhibition). Particulars: 2.29 µM; 96 h. The essentials:
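After trypsin dissociation, OVCAR-3 spheroid-derived stem-like cells were placed in ultra-low attachment 96-well plates at 50,000 cells/mL in stem cell medium and preincubated for 24 h. Treatment at 2.29 uM followed for 96 h at 37°C, 5% CO2, with 4 replicate wells per compound. A 4 h TOX8 resazurin fluorescence read (ex 560/em 590 nm) gave viability, from which percent growth relative to untreated wells was derived after blank subtraction and Grubbs outlier removal.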
`COc1ccc(/C=C2\N=C(c3ccccc3)OC2=O)c(OCc2ccccc2)c1` came in with a cell growth of 69.7 ± 24%.

`CCCC(=O)OCC1OC(n2ccc(N)nc2=O)C(OC(=O)CCC)C1OC(=O)CCC` (centres undefined) came in with a cell growth of 31.7 ± 19%. On to `Cc1ccccc1NC(=O)C(=O)C(c1cnc2ccc([N+](=O)[O-])cc2n1)[N+](=O)[O-]` (centres undefined), for which the cell growth was 112 ± 25%. For the compound `CCN(CC)CC(C)(C)C(=O)/C=C/c1ccc(C)cc1`, the cell growth is 80.7 ± 22%. The compound `CN(C)CCN1C(=O)c2cccc3cc(N)cc(c23)C1=O` gave a cell growth of 60.2 ± 11%. The same measure for `CC[C@@]1(O)C[C@H](O[C@H]2C[C@H](N(C)C)[C@H](O[C@H]3C[C@H](O)[C@H](O[C@H]4CCC(=O)[C@H](C)O4)[C@H](C)O3)[C@H](C)O2)c2c(cc3c(c2O)C(=O)c2c(O)cccc2C3=O)[C@@H]1C(=O)OC`: 48.2 ± 42%. The same measure for `CCN1CCC(O)(/C=C/c2ccc(C)cc2)C(C(=O)/C=C/c2ccc(C)cc2)C1` (centres undefined): 98.5 ± 13%; for `COc1ccc(S(=O)(=O)N/N=C/C(=O)O)cc1`: 117 ± 15%. In turn, `CCOC(=O)Cc1c(C)c2cc(C(=O)c3ccccc3)c(O)cc2oc1=O` displayed a cell growth of 98 ± 18%. The result for `CC(C)CC(NC(=O)OCc1ccccc1)C(=O)NC(Cc1ccccc1)C(=O)CCl` (centres undefined) reads 92.9 ± 35%; that for `Cc1ccc([N+](=O)[O-])cc1NC(=O)c1cccc([N+](=O)[O-])c1O`, 146 ± 41%; that for `Clc1ccc(-c2c(C3=NCCCN3)nnn2-c2ccc(Cl)cc2)cc1`, 156 ± 57%.

`O=C1c2cccc(O)c2C(=O)c2c(O)cccc21` displayed a cell growth of 68.8 ± 19%.

In turn, `Cc1nc(Nc2ccc(Cl)c(Cl)c2)sc1C(/C=C/c1ccc2c(c1)OCO2)=N/Nc1ccc([N+](=O)[O-])cc1[N+](=O)[O-]` yielded a cell growth of 101 ± 15%. The same measure for `O=C(CC1(O)C(=O)Nc2c(Cl)ccc(Cl)c21)c1ccc(Cl)cc1` (centres undefined): 142 ± 53%. The result for `O=[N+]([O-])c1cccc2nc3ccccc3c(NCCCNc3c4ccccc4nc4cccc([N+](=O)[O-])c34)c12` reads 10.8 ± 2.9%; that for `O=C(CCc1ccccc1)On1nnc2ccccc2c1=O`, 79 ± 18%; that for `O=C1c2ccccc2C(=O)C1C(c1ccc([N+](=O)[O-])cc1)C1C(=O)c2ccccc2C1=O`, 83.3 ± 24%.

`COc1cc(/C=C/C(=O)CC(=O)/C=C/c2ccc(O)c(OC)c2)ccc1O` gave a cell growth of 89 ± 24%. As to `CC[C@]1(O)C[C@@H]2CN(CCc3c([nH]c4ccccc34)[C@@](C(=O)OC)(c3cc4c(cc3OC)N(C)[C@H]3[C@@](O)(C(=O)OC)[C@H](OC(C)=O)[C@]5(CC)C=CCN6CC[C@]43[C@@H]65)C2)C1`, the cell growth worked out at 49.1 ± 11%. As to `Cc1c2cc[n+](CCN3CCCCC3)cc2c(C)c2c1[nH]c1ccc(O)cc12`, the cell growth was 146 ± 52%. As to `CC(C)C1=C(O)C2=C(C(=O)C1=O)C1(C)CCCC(C)(C)C1CC2O` (centres undefined), the cell growth stood at 134 ± 36%. The same measure for `COc1ccc2cc1Oc1ccc(cc1)CC1c3c(cc(OC)c4c3Oc3cc5c(cc3O4)CCNC5C2)CCN1C` (centres undefined): 71.8 ± 23%; for `CCC12C[N+]3([O-])CCc4c([nH]c5ccccc45)C(C(=O)OC)(c4cc5c(cc4OC)N(C)C4C(O)(C(=O)OC)C(OC(C)=O)C6(CC)C=CCN7CCC54C76)CC(C3)C1O2` (centres undefined): 27.9 ± 4.2%. The same measure for `CC(C)(C)N(Cc1ccc2c(c1)OCO2)C(=O)/C=C\[S+]([O-])c1ccccc1` (centres undefined): 41.6 ± 10%; for `CCSC(=O)N1c2ccc(OC)cc2C=CC1C#N` (centres undefined): 52.9 ± 11%. As to `COC(=O)/C(=N\NC(=O)c1ccccc1O)C(C#N)c1ccccc1` (centres undefined), the cell growth was found to be 99.9 ± 33%. The result for `COc1ccccc1[S+]([O-])Nc1ccccc1` (centres undefined) reads 117 ± 25%; that for `COc1ccc(NC(=O)CC(=O)N2N=C(C)C(N=Nc3ccc(S(=O)(=O)c4ccc(N=NC5C(=O)N(C(=O)CC(=O)Nc6ccc(OC)cc6)N=C5C)cc4)cc3)C2=O)cc1` (centres undefined), 105 ± 30%. The same measure for `NC(=S)NN=Cc1ncccc1O`: 95.3 ± 16%; for `CCCCCCCCCCCCCCCCOP(=O)([O-])OCC[N+](C)(C)C`: 85.9 ± 16%.

`O=C(Nc1cccc(C(F)(F)F)c1)C(=O)C(C(=O)c1ccc(Cl)c(Cl)c1)C1OC(=O)c2ccccc21` (centres undefined) had a cell growth of 102 ± 20%.

Compound `CSCC(CO)NC(=O)/C=C/c1c(C)[nH]c(=O)[nH]c1=O` (centres undefined) had a cell growth of 82.8 ± 9.5%. The same measure for `O=C1C=C(Nc2ccccc2C(=O)CC(=O)C(=O)Nc2ccc(Cl)cc2)c2ccccc2C1=O`: 49.4 ± 15%; for `CN(C)CCCN1c2ccccc2Sc2ccc3ccccc3c21`: 117 ± 58%.

`Cc1c2ccncc2c(C)c2c1sc1ccccc12` came in with a cell growth of 120 ± 13%. With `O=C(c1ccccc1)C1OC12C(=O)Nc1c(Cl)cc(Cl)cc12` (centres undefined), the cell growth is 94.6 ± 19%.

`Cc1ccc(NC(=O)c2cc3ccccc3c(N=Nc3ccccc3O)c2O)c(C)c1` gave a cell growth of 75.2 ± 20%. The result for `C=C1C(=O)O[C@@H]2/C=C(/C)C(=O)C[C@H]3OC(C)(C)O[C@]3(C)C[C@@H](OC(=O)/C(C)=C\C)[C@@H]12` reads 90.5 ± 31%.
